Data taken from the supplement of paper PMC6555819.

tested on: VDR:RXRa (NR concentration 270 nM, RXRa partner concentration 90 nM); assay: PBM binding z-score (relative to random genomic background probes); higher = stronger binding; sequences stand for … in GC…GCGATTGACAGCGTAGAATGAAGG
Protocol: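 Protein-binding microarray (Agilent 4x180K custom design, double-stranded 60-nt probes: 5' GC cap, 34-nt variable region, 24-nt constant primer region; full probe sequence given). Purified or IVT nuclear receptor:RXRα heterodimers (3:1 NR:RXRα, mostly 270:90 nM) or homodimers were incubated for 1 h in PBS with 2% milk and no ligand, then detected with Alexa488 antibodies. Fluorescence from o1-orientation probes (~5 replicates averaged) was converted to z-scores against 500 random hg19 background probes. Variable regions are seed direct-repeat (DR0–DR5) sites, all their single-nucleotide variants and half-site ablations.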

Sequence	PBM binding z-score
CCTACTGGTCCACGAAAGGTCATTGATTCAGTGA	4.24
CGTCCAAGGTCAAGGTCATTGAAAGAGACTCGAA	5.37
CCTCGGAGGCCAGAAGGTCAGAGCTGTCCGCTTT	0.72
TCTTGTAGATCAAGCAGGTTAAGCAAGCCTGAGT	0.328
ATATGTAGGTTATCGCGTCATTCAGTTTGCGCAT	0.798
CCTAGTTGGTCAGGAGGACACACACCGGATATGA	0.204
CCTACTGGGCCACGAAAGGTCATTTATTCAGTGA	4.27
CCTACTGGGCCATTCAGGGGTCATTGATCATATG	4.82
TCCAGTAGGTTAGTCGGGGCATTCAGCCAACATA	2.47
CGTCAAAGTTCAAGGTATCGTAACAGAAAGCAGC	3.74
CCTTACGGGTCACGAGGTTATAGGACGACGAGCG	4.9
GCGACCGGGGCAAAGCAGGTTACCATAAGGTTGG	0.7
TAGCCTAGGTAATTCAGGGGCCAGTATAGAAAGC	-0.417
TCTTGAAGATCAGCAGGTTAAGAAAGCTGGCCAA	0.374
CCTTACGGGTCACTACAGGTTATAGCATCGGAGT	4.06
CCGACTGGGGCATAAGGCTACCATAAGCCAGCCC	-0.694
CCCCGGAGGACAACAGGAGGTCAGAGCTGCCAGA	1.91
TCTTGTAGATCAACGGTTAAGAAAGCCGAAGCCT	0.234
CGTCCATGGTCATAGGAGGTCAGTGAAGACAGAT	2.94
GCTTACGGGTCAAAGGGTATAGCATGAATAGAAT	5.84

Sequence	PBM binding z-score
CCTACTGGGCCAAAAAAGTCATTGATGCCGATAA	-0.174
CGAACTAGGTCATTGACAGGACACTGAATAGTAA	2.52
CCGAGTAGTTTATGGGGCATTCAGGCAACGGTGA	-0.229
TCTTGTATATCAACAGGAGGTTAAGAAAGATCGA	1.28
GGAACGAGGGCCAAGTTGATAGCATCTGTCGACG	-0.379
CCTATTATTTGACCATAAGGGCAACCGAAGCTCG	1.28
CTAGACAGGTGAGAAGGTAACTCAGCCTCGATTA	-0.342
ATCGAAAGGTCGAGGTGAGTACAGAGAAAGGGAA	4.25
TCTTGTAGATCAACTGGAGGTTAAGAAAGATCGA	0.589
AGAATGACGTTATACGTAGATCAGGGAAGAAAGT	-0.532
TCATATAGGTAAAAAGGTGAAAGTCCGTAAGTTA	1.61
ATATGTAGATTAAGGGTCATTCAGGTTGGTTCGC	5.22
AGAGTGAGGTTAAGATCAGGGAAACAGAATACAT	1.62
CAAACTAGGTCACCGGATGGTCAAAGTCCGCATG	2.78
CCGACTGGGGCCAGGTTACCATAACGCACAGCCA	-0.248
GCTGCTAGGTCAAGTGATGGTCAGCTAAAGCTCG	1.63
GGAACGAGGGCACTCGAGTTGATAGCATGGCGAT	2.64
CGTCCAAGGTCAATGCTAGGTCAATGAAAGCATT	5.33
TGTCAAAGTTCAAAGGTAACATAAGTATCCACAC	5.14
GGAACGAGGGCATTCGAGTTGATGGCATGGCGAT	3.36
